About 83,000 compounds went through this panel and 20% of them were active in at least one assay; those are over-represented in the sample as a whole.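 Assay: single dose, 48 h. Readout: percent growth (0 = no net growth; negative = cell death). Active: <10.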 The source made the active and inactive calls.

This assay concerns MDA-MB-468 breast. Briefly: NCI-60 one-dose screen, 48 h (100 = growth as untreated, 0 = no growth, -100 = all killed). As to conditions: 10 µM unless noted.
`CCCN1C(=O)/C(=c2\sc3n(c2=O)NC2C(N=3)N(CC)C(=O)N2CC)c2ccccc21` (stereo not given): the growth is 14.6% (inactive).

On to `CN(C)[C@@H]1C(=O)C(C(=O)NCc2nc3[nH]cnc(=S)c3[nH]2)=C(O)[C@@]2(O)C(=O)C3=C(O)c4c(O)cccc4[C@@](C)(O)[C@H]3C[C@@H]12`, for which the growth was 81.2% (inactive).

`CCCCCCC(C)CC1=C(O)c2ccccc2C(=O)C1=O` (stereo not given): the growth is 1.43% (active). With `c1ccc2c(N=NSc3ncnc4nc[nH]c34)c3ccccc3nc2c1`, the growth is -55.1% (active). Under `CC(C)C[C@@H](NC(=O)[C@@H](Cc1ccccc1)NC(=O)c1cnccn1)B1O[C@H]2[C@H](O)[C@@H](C(=O)NCCCC[C@@H]3NC(=O)[C@@H](Cc4ccccc4)NC(=O)[C@H](CC(=O)O)NC(=O)CNC(=O)[C@H](CCCN=C(N)N)NC3=O)O[C@@H](CN)[C@H]2O1` stands -45.5% (active); under `O=C(Nc1ccc(Br)cc1F)c1cc(F)ccc1O`, -0.885% (active); under `COC(=O)c1c2c(n3ccc(C)cc13)C(=O)c1ccccc1C2=O`, 86.3% (inactive). As for `OCCS`, the growth was 100% (inactive). As for `N#CC(C#N)=NO`, the figure is 93.2% (inactive); as for `CCC(C)(C)c1ccc(OCCCCCCN2CCN(c3ccc(C)c(Cl)c3)CC2)cc1`, 47.1% (inactive).

`CC[C@H](CO)Nc1ccc2ncc(C#Cc3cncc(C(=O)Nc4ccc(CN5CCN(C)CC5)c(C(F)(F)F)c4)c3)n2n1`: the growth is -67.8% (active). As for `COc1ccc2cc(-c3ccc(NC(C)=O)c(=O)o3)ccc2c1`, the figure is 106% (inactive); as for `CCCC(C)OCC(=O)O` (stereo not given), 92.1% (inactive); as for `CC(C)OC(=O)[C@H](C)N[P@@](=O)(OC[C@@]1(C)O[C@@H](n2cc(F)c(N)nc2=O)C[C@@H]1O[P@](=O)(N[C@@H](C)C(=O)OC(C)C)Oc1ccccc1)Oc1ccccc1`, 97.9% (inactive). For `CC[C@@](C)(NC(=O)[C@H](C)NC(=O)CCNC(=O)C(C)(C)NC(=O)[C@H](C)NC(=O)[C@@H]1CCCN1C(=O)[C@@](C)(CC)NC(=O)[C@H](Cc1ccccc1)NC(=O)C1CCCN1C(=O)C(C)(C)NC(=O)C1CCCN1C(=O)C(C)(C)NC(C)=O)C(=O)NCCC(=O)N[C@@H](CC(C)C)C(=O)NC(C)(C)C(=O)NCCC(=O)N[C@@H](CC(C)C)C(=O)NC(C)(C)C(=O)NC(C)(C)C(=O)N[C@@H](CC(C)C)C(=O)NCCC(=O)NCO` (stereo not given in full), the growth was -91.9% (active). Under `CCCCCCCCCCCCCCCCCC1=NC(C)(C)CN1CC(C)O` (stereo not given) stands 115% (inactive). `Cc1nn(-c2ccccc2)c2c1C(c1ccc([N+](=O)[O-])cc1)C(C#N)=C(N)O2` (stereo not given): the growth is 108% (inactive). In the case of `NCCSSC/C=C\CSSCCN`, the growth was 94.6% (inactive). As for `COc1ccc(C2C(C#N)=C(N)Oc3c2sc2c(Br)cccc32)cc1` (stereo not given), the figure is 3.82% (active); as for `C/C(=N\NC(=O)Cn1c(-c2ccc(S(C)(=O)=O)cc2)nc2cc(Cl)ccc21)c1ccc(Cl)cc1`, 68.7% (inactive).

On to `COc1cc(-c2nn(C(C)(C)C)cc2-c2ccnc(NCCCNS(=O)(=O)c3ccc(F)cc3)n2)ccc1Cl`, for which the growth was 72.9% (inactive). As for `O=C(Nc1ccc(-n2ccc3c(NC(=O)c4ccccc4)nccc32)cc1)Nc1ccc(Cl)c(Cl)c1`, the figure is -90.1% (active); as for `Cc1ccc(/C=C/C(=O)c2cccc(OCCCOc3cccc(C(=O)/C=C/c4ccc(C)cc4)c3)c2)cc1`, 89.9% (inactive); as for `O=C1C=C(O)C(=O)C=C1O`, 115% (inactive).

Take `CCOC(=O)c1ccncc1`: the growth is 89.1% (inactive). Regarding `CSc1nc(-c2cccc(NC(=O)CCl)c2)c(C#N)c(=O)n1C`, the growth was -4.77% (active). As for `CCN1/C(=C/C(C)=C/c2sc3ccc4ccccc4c3[n+]2CC)Sc2ccc3ccccc3c21`, the figure is -87.4% (active); as for `N#Cc1ccc(NC(=O)c2sc3nc4c(cc3c2N)C(=O)CCC4)cc1`, 97.6% (inactive). On to `COc1cc2ncnc(-n3ncc4cc(NC(=O)Nc5ccc(Cl)c(Cl)c5)ccc43)c2cc1OC`, for which the growth was -70.5% (active). As for `S=C(NCc1ccc2c(c1)OCO2)N1CCN(c2ncnc3c2oc2ccccc23)CC1`, the figure is -11% (active). `Clc1nc(Oc2ccccc2)nc(-c2cn(-c3ccccc3)c3ccccc23)n1`: the growth is 88.2% (inactive).

Consider `CC(=O)OC(OC(C)=O)C1CCCO1` (stereo not given), for which the growth is 99.5% (inactive).

As to `COc1cccc(CCC(=O)c2cc3c(N)c(C(=O)Nc4ccccc4)sc3nc2C)c1`, the growth was 25.2% (inactive). As for `Cc1ccc2nc(-c3ccc(C(=O)NNC(=S)Nc4ccccc4)cc3)[nH]c2c1`, the figure is 98.6% (inactive). Turning to `COc1ccc(OC)c(-c2c(C#N)c(-c3ccco3)nc3c2c(-c2ccccc2)nn3-c2ccccc2)c1`, the growth is 98.4% (inactive). Consider `O=C(/C=C\c1ccc2c(c1)OCO2)/C=C/c1ccc2c(c1)OCO2`, for which the growth was 20.3% (inactive). As for `O=C(Nc1ccc(Cl)c(C(F)(F)F)c1)Nc1ccc2c(ccn2C(=O)c2cccc(F)c2)c1`, the figure is 9.28% (active); as for `COc1cc2nc(-c3ccc(-c4nn[nH]n4)cc3)[nH]c(=O)c2cc1OC`, 104% (inactive); as for `CSc1ncc(C)c(Nc2ccc(Cl)cc2)n1`, 129% (inactive). Under `CC(C)CSc1oc(-c2ccccc2)nc1S(=O)(=O)c1ccccc1` stands 89.4% (inactive).

These data come from PubChem BioAssay (NCI).
